Consider 15 molecules from PubChem BioAssay (NCI).

This is part of a sample that, as a whole, favours compounds with a hit. Of some 83,000 tested, about 20% had one in any assay.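 Negative percent growth values reflect cell death: -40 means 40% of the cells present at the start died, and -100 means all died.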 Values without a mark were called inactive. The source made the active and inactive calls. How the source made its calls: active means growth percent below 10; inactive means the rest.

The assay concerns MDA-MB-468 breast. Nature of the assay: NCI-60 one-dose screen, 48 h (100 = growth as untreated, 0 = no growth, -100 = all killed). Conditions: 10 µM unless noted.
`Nc1nc(Nc2ccccc2)n[nH]1`: the growth was 120%.

For the molecule `O=C(NCCc1ccccc1)/C(=C\c1ccc(Cl)cc1Cl)NC(=O)c1ccccc1`, the growth is 95.1%. In the case of `CCOc1cccc2c(NC(C)CCCN(CC)CC)c(C)cnc12` (stereo not given), the growth was 92.9%. In the case of `COc1ccc(-c2nc3cc(C(=O)NCc4ccccc4)ccc3n2C2CCCCC2)cc1`, the growth is 98.4%. On to `CN1CCN(CCCOc2cccc3nc(Nc4cc(Cl)cc(Cl)c4)ccc23)CC1`, for which the growth is -52.6% (active).

Turning to `O=C(Nc1cccc(C(F)(F)F)c1)c1cc(-c2ccc(F)cc2F)ccc1O`, the growth was -5% (active). `Cc1ccc2[nH]c(=O)cc(-n3nncc3Cn3c4ccccc4c4ccccc43)c2c1`: the growth is 94.7%. Take `c1ccc(-c2nc3nonc3nc2-c2ccccc2)cc1`: the growth was 38.9%.

Take `COc1ccc2[nH]c(O)c(C(=Nc3ccc(N(C)C(=O)CN4CCN(C)CC4)cc3)c3ccccc3)c2c1`: the growth was 58.1%.

With `CCCCCC(C)(O)C(C(=O)O)c1ccccc1` (stereo not given), the growth was 108%. As to `Cc1c(Cn2cc(COc3ccc(Br)cc3)nn2)c(C)c(Cn2cc(COc3ccc(Br)cc3)nn2)c(C)c1Cn1cc(COc2ccc(Br)cc2)nn1`, the growth is 109%. Take `O=C(Nc1ccc(N2CCNCC2)cn1)c1[nH]ncc1Nc1ncnc2sc3c(c12)CCC3`: the growth is -37.9% (active). Consider `Cc1ccc(S(=O)(=O)c2nc(-c3ccccc3)oc2S(C)=O)cc1` (stereo not given), for which the growth was -59% (active). Turning to `O=C1NC(=O)C(Cn2cnc3ccccc32)N1` (stereo not given), the growth is 99%.

As to `Cn1cc(-c2nc(-c3c[nH]c4c(Cl)nccc34)cs2)c2ccccc21`, the growth is 8.74% (active).
